Experimental data taken from PubChem BioAssay (NCI).
This is part of a sample that, as a whole, favours compounds with a hit. Of some 83,000 tested, about 20% had one in any assay.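 In brief: 96-well plates, 48 h treatment, single concentration, percent growth endpoint.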 A number with no mark means an inactive call. Active and inactive are the calls of the source. The calls were made as follows: active = growth percent below 10; inactive = the rest.

Experiments:
Test in all cases: NCI-60 one-dose screen, 48 h (100 = growth as untreated, 0 = no growth, -100 = all killed)
Conditions in all cases: 10 µM
[1] = system: SK-MEL-2 melanoma
[2] = system: EKVX NSCLC
[3] = system: SN12C renal
[4] = system: UO-31 renal
[5] = system: TK-10 renal
[6] = system: ACHN renal
[7] = system: CAKI-1 renal
[8] = system: A498 renal
[9] = system: CCRF-CEM leukemia
[10] = system: MOLT-4 leukemia

Compound | growth [1] | growth [2] | growth [3] | growth [4] | growth [5] | growth [6] | growth [7] | growth [8] | growth [9] | growth [10]
O=C(c1ccc(O)cc1)C1[C@H](c2ccccc2Br)[C@@H](c2ccccc2)NC12C(=O)Nc1ccc(Cl)cc12 (stereo not given in full) | -72.9% (active) | 10.5% | -46.3% (active) | 13.6% | 7.92% (active) | 2.5% (active) | 8.16% (active) | 9.06% (active) | 4.97% (active) | -16.2% (active)
CN1CCCN(Cc2ccc(C(=O)Nc3cccc(Nc4ccc5c(O)cccc5n4)c3)cc2C(F)(F)F)CC1 | -76.5% (active) | -87% (active) | -86.1% (active) | -56.1% (active) | -65.3% (active) | -74.7% (active) | -85.3% (active) | 61.8% | 8.39% (active) | 9.64% (active)
O=C(NO)c1ccc(Cn2ccc3c(Nc4ccccc4)ncnc32)cc1 | 8.71% (active) | 23.6% | 17.6% | 9.48% (active) | 2.65% (active) | 1.86% (active) | 10.7% | -14.2% (active) | 18.2% | 7.84% (active)
N#Cc1c(-c2ccc(F)cc2)nc(SCc2ccc([N+](=O)[O-])cc2)nc1N1CCOCC1 | 87.4% | 39.3% | 74.6% | 50.9% | 84.2% | 51% | 35.9% | 64.4% | 77.2% | 73.7%
CC(=O)c1ccc(Nc2nc(SC(C)C)nc(-c3ccccc3)c2C#N)cc1 | 111% | 39.7% | 10.9% | -53.6% (active) | 6.61% (active) | -56.9% (active) | 8.35% (active) | 94.7% | 97.5% | 82.9%
C=C1CCC2C3(C)COC(c4ccccc4F)OC3CCC2(C)C1C/C=C1/C(=O)OCC1O (stereo not given) | -59.2% (active) | -51.6% (active) | -40.9% (active) | -96.5% (active) | -67.1% (active) | -99.4% (active) | -40.7% (active) | 101% | 15.1% | 9.47% (active)
CN1C(=O)N(C)C2SC(N/N=C/c3ccccc3)=NC21 (stereo not given) | 73.3% | 90.7% | 81.5% | 65.4% | 87.4% | 96.3% | 72.5% | 81.7% | 78.4% | 54.9%
COc1ccc(N(C)c2cc(C#N)nc3ccccc23)cc1/C=C/C(=O)NO | -80% (active) | -54.6% (active) | -51.4% (active) | -55.3% (active) | 23.7% | -22.2% (active) | -19.2% (active) | 16.2% | 9.09% (active) | -3.71% (active)
COc1ccccc1[C@H]1C(C(=O)c2ccc(Cl)cc2)C2(N[C@@H]1c1ccccc1)C(=O)Nc1ccc(Cl)cc12 (stereo not given in full) | -76.2% (active) | 8.9% (active) | -66.3% (active) | 6.99% (active) | 31.4% | 3.8% (active) | 8.2% (active) | 13.1% | 5.19% (active) | -21.1% (active)
CC1=C2C(=C[C@@](C)(COCOCCCl)[C@@H]2O)C(=O)[C@](C)(O)C12CC2 | -100% (active) | -62.1% (active) | -63% (active) | -44.1% (active) | -1.02% (active) | -48% (active) | -14.7% (active) | -31.5% (active) | 3.19% (active) | -12.4% (active)
O=C(c1ccc(Cl)cc1)C1[C@H](c2ccccc2Br)[C@@H](c2ccccc2)NC12C(=O)Nc1ccccc12 (stereo not given in full) | 2.05% (active) | 14% | -54.2% (active) | 13.1% | 55.7% | 11.1% | 14.8% | 55.5% | 7.61% (active) | 2.61% (active)
N#Cc1ccc(-c2nn(-c3ccc(C(=O)O)cc3)cc2CNc2cc(Cl)cc(C(F)(F)F)c2)cc1 | 8.11% (active) | 22.8% | 18.4% | 25% | 63.5% | 17.3% | 20.8% | 39.8% | 5.2% (active) | 6.25% (active)
COC(=O)c1c(C(=O)OC)c2n(c1C)[C@@H]([C@@H](C)[C@H]1CC[C@H]3[C@@H]4CCC5=CC(=O)CC[C@]5(C)[C@H]4CC[C@]13C)SC2 | 40.2% | 26.2% | 58% | 30.1% | 57.9% | 46% | -3.55% (active) | 71.8% | 10.2% | 2.64% (active)
CSc1nc(-c2cccc(C)c2)c2cc(-c3ccccc3)n(C)c2n1 | 12.2% | 18.4% | 20% | 29.8% | 58.1% | 32.4% | 26.2% | 65.5% | 17.5% | 16.8%
COc1ccc(/C=C/C(=O)c2ccc(S(=O)(=O)NCCNc3nc(Nc4ccc(F)cc4)nc(N(C)C)n3)cc2)cc1 | 74.7% | 34.1% | 14.5% | 14% | 70.3% | 16.2% | 27.4% | 47.9% | 16% | 9.26% (active)
Nc1cc(-c2cccc(C(=O)NCc3ccc4c(c3)OCO4)c2)ccn1 | 105% | 76.8% | 104% | 71.9% | 103% | 97% | 92.3% | 106% | 98.9% | 91.1%
Nc1nc2c(F)c(F)c(F)c(F)c2s1 | 106% | 46.1% | 113% | 91% | 101% | 114% | 85.7% | 114% | 106% | 105%
COc1ccc2c3nc4cc(C)c(C)cc4nc3n(CCN(C)C)c2c1 | -4.58% (active) | 12.6% | -15.6% (active) | -67.2% (active) | 15.6% | -64% (active) | -67.5% (active) | 65.4% | 20.1% | 4.84% (active)
CC(=O)Nc1ccc(-n2cnc3cc(-c4ccc(NS(C)(=O)=O)cc4)ccc32)cc1 | 73.2% | 61% | 46.3% | 32.1% | 83.7% | 52.3% | 17.5% | 86.5% | 36.1% | 24.5%
CCOC(=O)C1=C(N)N(c2ccccc2)C2=C(C(=O)CC(C)(C)C2)C1c1ccc(Cl)cc1 (stereo not given) | 30.2% | 27.7% | 64.2% | 29% | 80.4% | 22.3% | 50.2% | 67.2% | 15.4% | 1.54% (active)
Nc1nc(Nc2ccc(Cl)cc2)n(Cc2cccc(Br)c2)n1 | -74.7% (active) | -4.06% (active) | -28.5% (active) | -7.87% (active) | -3.35% (active) | 1.49% (active) | 3.07% (active) | -49% (active) | 4.65% (active) | 8.42% (active)
Nc1nnc(-c2c[nH]c3ncccc23)c(-c2c[nH]c3ccc(Br)cc23)n1 | 23.7% | 53.1% | 45.2% | 35.6% | 44.9% | 35.1% | 23.1% | 48.4% | 39.8% | 12.7%
CN1CCc2c(sc3ncnc(N/N=C/c4ccc5ccccc5c4)c23)C1 | 103% | 90.4% | 72.4% | 60.5% | 110% | 67.2% | 78.2% | 106% | 40.6% | 63.6%
N#Cc1c(-c2ccc(Cl)cc2)cc(-c2ccccc2)nc1OCc1ccccc1 | 76% | 52.6% | 87.8% | 65.6% | 97.8% | 75% | 73.8% | 118% | 79.9% | 47.8%
O=C(CNc1nc(-c2ccccc2)cs1)Nc1cccc([N+](=O)[O-])c1 | -79.9% (active) | -97.1% (active) | -77.8% (active) | -95.7% (active) | -92.2% (active) | -100% (active) | -88.9% (active) | -88.1% (active) | 0.432% (active) | 0.799% (active)
O=C(CSc1nnc(-c2c[nH]c3ccccc23)n1-c1ccccc1)Nc1ccc(C(=O)/C=C/c2ccccc2Cl)cc1 | 93.5% | 67.2% | 84.5% | 51.6% | 103% | 74.5% | 74% | 101% | 88.2% | 55.6%
